Source: a collection of fitness landscapes (doi:10.1126/science.1257360)
Over roughly 140,000 sequences, “enrichment ratio after two sorts for PhoP signalling” has its median near 0; the highest 2% begin near 11. The sample as a whole holds a higher share of the highest values than the screen did.

B1: PhoQ; a variant is named by its letters at X, in order, P23837 (parent)
chain: MKKLLRLFFPLSLRVRFLLATAAVVLVLSLAYGMVALIGYSVSFDKTTFRLLRGESNLFYTLAKWENNKLHVELPENIDKQSPTMTLIYDENGQLLWAQRDVPWLMKMIQPDWLKSNGFHEIEADVNDTSLLLSGDHSIQQQLQEVREDDDDAEMTHSVAVNVYPATSRMPKLTIVVVDTIPVELKSSYMVWSWFIYVLSANLLLVIPLLWVAAWWSLRPIEALAKEVRELEEHNRELLNPATTRELTSLVRNLNRLLKSERERYDKYRTTLTDLTHSLKTPLXXLQXXLRSLRSEKMSVSDAEPVMLEQISRISQQIGYYLHRASMRGGTLLSRELHPVAPLLDNLTSALNKVYQRKGVNISLDISPEISFVGEQNDFVEVMGNVLDNACKYCLEFVEISARQTDEHLYIVVEDDGPGIPLSKREVIFDRGQRVDTLRPGQGVGLAVAREITEQYEGKIVAGESMLGGARMEVIFGRQHSAPKDE

Variants of: B1
Test: enrichment ratio after two sorts for PhoP signalling (ratio (wild type AVST 3.29)); higher = more functional
Conditions: with PhoP (E. coli)

Variant | enrichment ratio
QMYK | ≤ 0.25
QIPN | ≤ 0.25
FCES | ≤ 0.25
VVSR | ≤ 0.25
FFWV | ≤ 0.25
QEYV | ≤ 0.25
KSYV | ≤ 0.25
NAWV | ≤ 0.25
QAWV | 20.2
QGWV | 18.5
QSAV | 12.1
QSYV | 14.9
QSAE | ≤ 0.25
KAWV | ≤ 0.25
FSWV | ≤ 0.25
FSAV | 0.409
TGVE | ≤ 0.25
HYPL | ≤ 0.25
AGIC | 3.1
RPIA | ≤ 0.25
TYVT | ≤ 0.25
AHFF | ≤ 0.25
HDNT | ≤ 0.25
WSHN | ≤ 0.25

Variant | enrichment ratio
PSPA | ≤ 0.25
LQDQ | ≤ 0.25
WDVC | ≤ 0.25
DEVE | ≤ 0.25
QLWV | ≤ 0.25
QSWV | 22.9
QGMS | ≤ 0.25
MMAV | 5.57
QQWV | 11.8
QQVK | ≤ 0.25
QRWV | ≤ 0.25
TSAV | 16.5
KSAV | ≤ 0.25
QPWV | ≤ 0.25
QGMV | 23.6
QGIV | ≤ 0.25
IYAV | ≤ 0.25
IMHI | ≤ 0.25
VVLM | 3.83
DISV | ≤ 0.25
ASKR | ≤ 0.25
NKAS | ≤ 0.25
ETLP | ≤ 0.25
QAKK | ≤ 0.25

Variant | enrichment ratio
YNYA | ≤ 0.25
WNDE | ≤ 0.25
QGMI | 19.9
FFMI | ≤ 0.25
KAYV | ≤ 0.25
QGMW | ≤ 0.25
QAYV | 12.6
QAYI | 8.06
WHSE | ≤ 0.25
PFWH | ≤ 0.25
WKDV | ≤ 0.25
GNNT | ≤ 0.25
GNLT | 16.5
GNLA | 7.72
GNCI | 14.4
GTCI | 11.7
GTCA | ≤ 0.25
GNHF | ≤ 0.25
GNYI | ≤ 0.25
GTCK | ≤ 0.25
DCAI | ≤ 0.25
WVLT | ≤ 0.25
WFHM | ≤ 0.25
TILT | 2.41

Variant | enrichment ratio
RNAL | ≤ 0.25
MLVQ | ≤ 0.25
VEVV | 2.45
YEIT | ≤ 0.25
KFTH | ≤ 0.25
FGCH | ≤ 0.25
TGCC | 21.5
HGCC | ≤ 0.25
AGCC | 16.1
AICC | 5.26
SGCC | 14.2
SGCH | 8.61
SGFH | ≤ 0.25
NGCC | ≤ 0.25
FGCC | 13.2
GGCC | 1.09
QGCC | ≤ 0.25
EIKT | ≤ 0.25
ELGV | ≤ 0.25
GQWY | ≤ 0.25
AMER | ≤ 0.25
SFYL | ≤ 0.25
SREH | ≤ 0.25
GSFE | ≤ 0.25

Variant | enrichment ratio
CYLP | ≤ 0.25
TDCC | 12.6
FDCC | ≤ 0.25
LTCC | ≤ 0.25
FVLE | ≤ 0.25
KTTE | ≤ 0.25
PKGP | 4.39
KCLF | ≤ 0.25
TKLF | 18
HKLF | ≤ 0.25
AQLF | 15.8
FQLF | 6.28
SPLF | ≤ 0.25
QCLF | ≤ 0.25
STLF | 14.6
GCLF | 13.2
ADLF | ≤ 0.25
KYLF | ≤ 0.25
AKLF | 7.81
LCCL | ≤ 0.25
GKCT | ≤ 0.25
RRGY | ≤ 0.25
FMSK | ≤ 0.25
SQLF | 12.6

Variant | enrichment ratio
SRLF | ≤ 0.25
DPLF | ≤ 0.25
TTLF | 4.92
AILF | 2.9
SLLF | 0.885
EQLF | ≤ 0.25
GYLF | ≤ 0.25
YTLF | 6.76
GTLF | 11.4
ATLF | 13.9
SELF | 13.1
YMKT | ≤ 0.25
QAAW | ≤ 0.25
WQED | ≤ 0.25
NQDM | ≤ 0.25
IYQN | ≤ 0.25
DQIN | ≤ 0.25
HPPT | ≤ 0.25
DIGD | ≤ 0.25
SIMK | 28.9
SITR | 11.4
NQMS | ≤ 0.25
STMK | 9.3
SISR | 6.33

Variant | enrichment ratio
SQMS | 17.9
KYSK | ≤ 0.25
SQMK | ≤ 0.25
SISK | 12.1
KYTR | ≤ 0.25
SIGR | 1.85
EQMS | ≤ 0.25
DTPY | ≤ 0.25
IRAT | ≤ 0.25
KYIW | ≤ 0.25
VAVA | ≤ 0.25
AHMQ | ≤ 0.25
IGMY | ≤ 0.25
KQNT | ≤ 0.25
QIGW | ≤ 0.25
SIFA | ≤ 0.25
KYTA | ≤ 0.25
SQTI | 13.3
KYTS | ≤ 0.25
SQTA | 0.808
SIGD | 7.24
SILA | 16.9
SIDW | ≤ 0.25
SITS | 11.6

Variant | enrichment ratio
KYLA | ≤ 0.25
SITA | 20
SFTI | ≤ 0.25
AKHI | ≤ 0.25
WPAY | ≤ 0.25
GVTN | ≤ 0.25
NYMC | ≤ 0.25
ICGD | ≤ 0.25
LGEW | ≤ 0.25
SQAN | 6.83
EDDL | ≤ 0.25
SIKQ | ≤ 0.25
SSTI | 13.8
SQTS | 11.8
FQTS | ≤ 0.25
SSLY | 8.15
SISA | 11.9
KYSA | ≤ 0.25
KSTS | ≤ 0.25
SSWI | 2.38
SIYI | ≤ 0.25
KYMS | ≤ 0.25
SIMS | 12.1
DYKN | ≤ 0.25

Variant | enrichment ratio
KNRG | ≤ 0.25
IQKG | ≤ 0.25
SNAN | 6.54
EFAY | ≤ 0.25
SITI | 19.7
SQTC | 20.9
KYWD | ≤ 0.25
WIAK | ≤ 0.25
IQTC | ≤ 0.25
KYTI | ≤ 0.25
SIWD | 14
SIAK | 11.2
NQTC | ≤ 0.25
KYAK | ≤ 0.25
SILY | ≤ 0.25
SPWD | ≤ 0.25
ELMG | ≤ 0.25
HETM | ≤ 0.25
NFED | ≤ 0.25
DCAY | ≤ 0.25
KYSH | ≤ 0.25
QGAE | ≤ 0.25
FIVP | ≤ 0.25
FWLL | ≤ 0.25

Variant | enrichment ratio
PSSI | ≤ 0.25
QLYR | 0.63
YEWP | ≤ 0.25
IVFG | ≤ 0.25
STMS | 15.6
SWMS | ≤ 0.25
SPMS | ≤ 0.25
NWMF | ≤ 0.25
AGSQ | 12.9
NGSQ | ≤ 0.25
AGGK | ≤ 0.25
TGSQ | 25.1
AGSR | ≤ 0.25
RGSQ | ≤ 0.25
LDTG | ≤ 0.25
DEHI | ≤ 0.25
FAGW | ≤ 0.25
HEIN | ≤ 0.25
EYTQ | ≤ 0.25
SPMN | ≤ 0.25
AQMN | 38.4
STMN | 2.85
AQKN | ≤ 0.25
AIMN | 5.77

Variant | enrichment ratio
SQMN | 25.3
YRVY | ≤ 0.25
YKWQ | ≤ 0.25
AELM | 2.01
AEEA | ≤ 0.25
AEGD | 0.253
AEQN | 21.7
AEYN | ≤ 0.25
AEEN | ≤ 0.25
AEQV | 12.7
AQQV | ≤ 0.25
AILD | ≤ 0.25
AELD | 11.4
APLF | ≤ 0.25
AELF | 16.2
MEFK | 1.13
WLKT | ≤ 0.25
LQAS | ≤ 0.25
AEPA | ≤ 0.25
AEWI | ≤ 0.25
AELS | 10.7
AILW | ≤ 0.25
AELA | 18.7
AELK | 11.5

Variant | enrichment ratio
AHLW | ≤ 0.25
AEFA | 0.58
AEFS | 19
AELY | 9.13
AEFP | ≤ 0.25
AELW | 11.4
SDLA | 1.18
VFRG | ≤ 0.25
LTPC | ≤ 0.25
YIFI | ≤ 0.25
AIGN | 6.31
AELV | 24.4
AEWN | ≤ 0.25
AEDK | ≤ 0.25
AHGN | ≤ 0.25
AEHK | ≤ 0.25
AECN | 6.19
AELI | 30.6
AEGN | 12.2
AELP | ≤ 0.25
AELN | 12.5
AVWD | ≤ 0.25
EYSC | ≤ 0.25
PPHG | ≤ 0.25

Variant | enrichment ratio
ISCM | 2.52
EMGW | ≤ 0.25
YGNI | ≤ 0.25
VDAC | ≤ 0.25
QMES | ≤ 0.25
CLVG | ≤ 0.25
FPHK | ≤ 0.25
WEIR | ≤ 0.25
AENI | ≤ 0.25
MELH | 6.92
AELH | 11.9
AENS | 16
AEYR | ≤ 0.25
AELL | 12.1
QELH | ≤ 0.25
GSMR | ≤ 0.25
VMYM | ≤ 0.25
VVSV | ≤ 0.25
